The results in this text go back to PubChem BioAssay (NCATS).

Results filed as inconclusive are left out. Unmarked numbers belong to inactive results. Calls of active or inactive are those of the source. The call rests on the fitted dose curve; in most records, active means well fitted curve in the direction sought with a large enough effect; inconclusive means small, poorly fitted or top-dose-only effect, or another doubt; inactive means no such curve, though single readings can be large; an effect the other way counts as inactive or inconclusive.
Potency means the concentration at half of the fitted maximal effect.

One experiment can be described thus: Cell Viability - LYMP1-003 - Assay at 40 hr (AID 964). Further: nearly all actives have a fitted effect of over 60% in size. On activity change, negative = cytotoxic: on the % scale 0 is the no-effect control and ±100 the full control effect. As to conditions: LYMP1-003 lymphoblastoid viability; series mostly up to 92.2 µM; activity change, negative = cytotoxic: at the top concentration. An outline of the steps:
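Acute toxicity is scored as a concentration-dependent loss of intracellular ATP in LYMP1-003 cells (2500/well, complete medium) after 40 hr at 37 C, measured by CellTiter-Glo luminescence; AC50 values derive from standard Hill modelling.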
As to `O=C(NO)c1ccccc1`, the “activity change, negative = cytotoxic” value is -24.3%.
Turning to `Cc1cc(C(C)(C)C)c(O)c(C(C)(C)C)c1`, the “activity change, negative = cytotoxic” value was -6.5%.
Regarding `c1ccc2occc2c1`, the “activity change, negative = cytotoxic” value is -3.25%.
For the compound `Nc1c2ccccc2nc2ccccc12`, the Potency is 20 µM (active).
For `COc1cc(C=O)ccc1O`, the “activity change, negative = cytotoxic” value was -4.56%.
The same measure, in the same setting: next, `Cc1ccc(O)cc1`: -10.4%; `O=C(c1ccccc1)c1ccccc1`: -2.19%.
Turning to `Oc1ccccc1`, the “activity change, negative = cytotoxic” value was 3.05%.
The same measure, in the same setting: next, `OCc1c[nH]c2ccccc12`: -8.02%; `O=C(Oc1ccccc1)c1ccccc1O`: 5.01%.
Same read-out and setting: then `CCCCC(CC)COC(=O)c1ccccc1C(=O)O` (stereo unspecified), with -11.2%.
For the compound `Nc1ccc(O)cc1`, the Potency was 39.8 µM (active).
In the case of `C1=CC2C3C=CC(C3)C2C1` (stereo unspecified), the “activity change, negative = cytotoxic” value is 4.05%.
On the same count and under the same terms, next, `Brc1ccccc1-c1ccccc1`: -7.29%; `Nc1cccc2c(N)cccc12`: -28.9%.
For `CC(C)(c1ccc(O)cc1)c1ccc(O)cc1`, the Potency result is “inactive”.
In the case of `CC(C)(C)c1ccc(O)c(O)c1`, the Potency was 25.1 µM (active).
On the same count and under the same terms, next, `CCCCCCCCCCCCCCCC[n+]1ccccc1`: 10 µM (active).
On to `CC(C)C(C)(C)C(C)(C)C(C)(C)S`, for which the “activity change, negative = cytotoxic” value was -7.32%.

A further experiment is described as follows: Cell Viability - LYMP2-003 (AID 965).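 Further: cells exposed to compounds for 24 h before reading; nearly all actives have a fitted effect of over 50% in size.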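 On activity change, negative = cytotoxicity: 0% = DMSO only and full effect = 92 µM tetraoctylammonium bromide.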 As to conditions: LYMP2-003 lymphoblastoid cell viability; series mostly up to 92.2 µM; activity change, negative = cytotoxicity: at the top concentration. Summed up:
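Human lymphoblastoid cells (2500/well) were pre-incubated 5 hr at 37 C, then exposed to compounds over a concentration range for 24 hr at 37 C. Intracellular ATP was read by CellTiter-Glo luminescence; AC50 came from Hill-equation fits.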
`O=C(NO)c1ccccc1`: the “activity change, negative = cytotoxicity” value is -1.32%.
Regarding `Cc1cc(C(C)(C)C)c(O)c(C(C)(C)C)c1`, the “activity change, negative = cytotoxicity” value is 14.7%.
On the same count and under the same terms, then `c1ccc2occc2c1`, with 14.8%.
Take `Nc1c2ccccc2nc2ccccc12`: the Potency was 25.1 µM (active).
Take `COc1cc(C=O)ccc1O`: the “activity change, negative = cytotoxicity” value is -3.32%.
On the same count and under the same terms, next, `Cc1ccc(O)cc1`: 0.977%; `O=C(c1ccccc1)c1ccccc1`: 1.29%.
On the same count and under the same terms, then `Oc1ccccc1`, with 10.7%.
On to `OCc1c[nH]c2ccccc12`, for which the “activity change, negative = cytotoxicity” value was 6.96%.
With `O=C(Oc1ccccc1)c1ccccc1O`, the “activity change, negative = cytotoxicity” value is 13.2%.
As to `CCCCC(CC)COC(=O)c1ccccc1C(=O)O` (stereo unspecified), the “activity change, negative = cytotoxicity” value was 5.65%.
In the case of `Nc1ccc(O)cc1`, the Potency was 25.1 µM (active).
Consider `C1=CC2C3C=CC(C3)C2C1` (stereo unspecified), for which the “activity change, negative = cytotoxicity” value is 8.9%.
`Brc1ccccc1-c1ccccc1`: the “activity change, negative = cytotoxicity” value is 17.2%.
Same read-out and setting: next, `Nc1cccc2c(N)cccc12`: 8.14%.
Turning to `CC(C)(c1ccc(O)cc1)c1ccc(O)cc1`, the Potency result was “inactive”.
With `CC(C)(C)c1ccc(O)c(O)c1`, the Potency was 50.1 µM (active).
On the same count and under the same terms, next, `CCCCCCCCCCCCCCCC[n+]1ccccc1`: 31.6 µM (active).
In the case of `CC(C)C(C)(C)C(C)(C)C(C)(C)S`, the “activity change, negative = cytotoxicity” value is -5.05%.

A short description of a further experiment: Cell Viability - LYMP2-004 (AID 966). Further: nearly all actives have a fitted effect of over 65% in size.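 On activity change, negative = cytotoxicity: plate controls were DMSO only for no effect and tetraoctylammonium bromide control for full effect.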 The conditions noted are these: LYMP2-004 lymphoblastoid cell viability, qHTS; series mostly up to 92.2 µM; activity change, negative = cytotoxicity: at the top concentration. An outline of the steps:
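Viable-cell number estimated from ATP luminescence (CellTiter-Glo) in 2500 human lymphoblastoid cells/well after 24 hr at 37 C with compound. AC50 fitted to the standard Hill equation.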
(In qHTS, concentration-response curves come from the screen itself.)
In the case of `O=C(NO)c1ccccc1`, the “activity change, negative = cytotoxicity” value is 2.63%.
As to `Cc1cc(C(C)(C)C)c(O)c(C(C)(C)C)c1`, the “activity change, negative = cytotoxicity” value was 22.8%.
As to `c1ccc2occc2c1`, the “activity change, negative = cytotoxicity” value was 8.06%.
Consider `Nc1c2ccccc2nc2ccccc12`, for which the Potency was 12.6 µM (active).
For the compound `COc1cc(C=O)ccc1O`, the “activity change, negative = cytotoxicity” value is -6.59%.
The same measure, in the same setting: then `Cc1ccc(O)cc1`, with -7.2%; and `O=C(c1ccccc1)c1ccccc1`, with -13.9%.
With `Oc1ccccc1`, the “activity change, negative = cytotoxicity” value was -12.9%.
In the case of `OCc1c[nH]c2ccccc12`, the “activity change, negative = cytotoxicity” value is 9.76%.
Same read-out and setting: then `O=C(Oc1ccccc1)c1ccccc1O`, with 8.01%; and `CCCCC(CC)COC(=O)c1ccccc1C(=O)O` (stereo unspecified), with -3.26%.
For the compound `Nc1ccc(O)cc1`, the Potency was 25.1 µM (active).
Regarding `Brc1ccccc1-c1ccccc1`, the “activity change, negative = cytotoxicity” value was 12.7%.
On the same count and under the same terms, next, `Nc1cccc2c(N)cccc12`: 5.44%.
Turning to `CC(C)(c1ccc(O)cc1)c1ccc(O)cc1`, the Potency result was “inactive”.
Regarding `CC(C)C(C)(C)C(C)(C)C(C)(C)S`, the “activity change, negative = cytotoxicity” value was -17.7%.

The next experiment in a line: Cell Viability - LYMP2-005 (AID 967).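 On activity change, negative = viability loss: plate controls were DMSO only for no effect and 92 µM tetraoctylammonium bromide control for full effect.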 As to conditions: LYMP2-005 lymphoblastoid cell viability; series mostly up to 92.2 µM; activity change, negative = viability loss: at the top concentration. Summed up:
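CellTiter-Glo luminescence (cellular ATP) read-out; LYMP2-005 lymphoblastoid cells, 2500/well, 5 h pre-incubation, then 24 h compound exposure at 37 C in complete medium. Tetraoctylammonium bromide positive control; AC50 by standard Hill fit.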
`O=C(NO)c1ccccc1`: the “activity change, negative = viability loss” value is -49.8%.
`Cc1cc(C(C)(C)C)c(O)c(C(C)(C)C)c1`: the “activity change, negative = viability loss” value was 7.77%.
Regarding `c1ccc2occc2c1`, the “activity change, negative = viability loss” value was -12.6%.
On the same count and under the same terms, next, `CCCC(=O)c1cc(O)c(O)cc1O`: -95.1%; `COc1cc(C=O)ccc1O`: -6.19%.
On the same count and under the same terms, next, `Cc1ccc(O)cc1`: -39.1%; `O=C(c1ccccc1)c1ccccc1`: -12.8%; `Oc1ccccc1`: -18.1%.
On the same count and under the same terms, next, `OCc1c[nH]c2ccccc12`: -5.52%; `O=C(Oc1ccccc1)c1ccccc1O`: 11.3%.
`CCCCC(CC)COC(=O)c1ccccc1C(=O)O` (stereo unspecified): the “activity change, negative = viability loss” value was -21.5%.
Consider `Nc1ccc(O)cc1`, for which the Potency is 25.1 µM (active).
As for `C1=CC2C3C=CC(C3)C2C1` (stereo unspecified), the “activity change, negative = viability loss” value was -10.9%.
Still for that read-out and setting: next, `Brc1ccccc1-c1ccccc1`: -5.39%.
For `Nc1cccc2c(N)cccc12`, the “activity change, negative = viability loss” value is 2.97%.
Regarding `CC(C)(c1ccc(O)cc1)c1ccc(O)cc1`, the Potency result is “inactive”.
Consider `CCCCCCCCCCCCCCCC[n+]1ccccc1`, for which the Potency was 15.8 µM (active).

Another experiment is described as follows: Cell Viability - LYMP2-009 (AID 968). Further: nearly all actives have a fitted effect of over 55% in size.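 On activity change, negative = viability loss: 0% = DMSO alone and the full-kill end = tetraoctylammonium bromide at 92 µM.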 As to conditions: LYMP2-009 lymphoblastoid cell viability; series mostly up to 92.2 µM; activity change, negative = viability loss: at the top concentration.
Consider `O=C(NO)c1ccccc1`, for which the “activity change, negative = viability loss” value is -18.8%.
For `Cc1cc(C(C)(C)C)c(O)c(C(C)(C)C)c1`, the “activity change, negative = viability loss” value was 2.43%.
On the same count and under the same terms, next, `c1ccc2occc2c1`: -6.85%.
For `Nc1c2ccccc2nc2ccccc12`, the Potency is 10 µM (active).
Take `CCCC(=O)c1cc(O)c(O)cc1O`: the “activity change, negative = viability loss” value is -21.1%.
Same read-out and setting: next, `COc1cc(C=O)ccc1O`: -8.74%.
As for `Cc1ccc(O)cc1`, the “activity change, negative = viability loss” value is -1.09%.
On the same count and under the same terms, then `O=C(c1ccccc1)c1ccccc1`, with -5.48%; and `Oc1ccccc1`, with 5.72%; and `OCc1c[nH]c2ccccc12`, with -9.35%.
Still for that read-out and setting: next, `O=C(Oc1ccccc1)c1ccccc1O`: -10.7%; `CCCCC(CC)COC(=O)c1ccccc1C(=O)O` (stereo unspecified): -9.27%.
For the compound `Nc1ccc(O)cc1`, the Potency is 31.6 µM (active).
As to `C1=CC2C3C=CC(C3)C2C1` (stereo unspecified), the “activity change, negative = viability loss” value was -2.79%.
Same read-out and setting: next, `Brc1ccccc1-c1ccccc1`: -0.0694%; `Nc1cccc2c(N)cccc12`: -9.97%.
With `CC(C)(c1ccc(O)cc1)c1ccc(O)cc1`, the Potency entry was “inactive”.
On the same count and under the same terms, next, `CC(C)(C)c1ccc(O)c(O)c1`: 39.8 µM (active); `CCCCCCCCCCCCCCCC[n+]1ccccc1`: 15.8 µM (active).
In the case of `CC(C)C(C)(C)C(C)(C)C(C)(C)S`, the “activity change, negative = viability loss” value is 0.343%.
